SARS PLpro yeast – qHTS of Yeast-based Assay for SARS-CoV PLP | S. cerevisiae expressing SARS-CoV PLpro, growth rescue | Potency, µM (top dose mostly 32.9 µM), without a hit: at the highest dose activity, positive = growth rescue, most hits filed as activators | hit rate 0.19% among 330,000; calls by dose curve; note: potency is the fitted concentration of half-maximal effect; 0% is about no effect; nearly all actives have a fitted effect of over 55% in size
CHX counter – Cycloheximide Counterscreen for Small Molecule Inhibitors of Shiga Toxin; cell reporter, cycloheximide protein synthesis inhibition counterscreen; max response, %; hit rate 12% among 300,000; AID 2314, 2010; in the data active = max response mostly above about 13%, no sharp cut-off; inactive = mostly below about 14%; note: read at 38.3 µM for the half of the compounds with a filed dose; 0% is about no effect
Shiga toxin inh – A qHTS for Small Molecule Inhibitors of Shiga Toxin; AID 2315, 2010; inhibition, % at 38.7 µM; hit rate 9.2% among 290,000; Vero cells, Shiga toxin protein synthesis inhibition reporter; in the data active = inhibition mostly above about 28%, no sharp cut-off; inactive = mostly below about 43%; note: 0% is about no effect
AMA1-RON2 inh – qHTS for Inhibitors of AMA1-RON; Towards Development of Antimalarial Drug Lead: Primary Screen; Plasmodium falciparum AMA1 (3D7) - RON2 peptide interaction; AlphaScreen AMA1-biotinylated RON2 peptide binding; Potency, µM (doses to about 58.2 µM), for inactives: top-dose activity change, negative = inhibition, hits mostly inhibitors; hit rate 0.2% among 360,000;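 note: potency is the fitted concentration of half-maximal effect; 0% = vehicle wells and -100% = peptide control; nearly all actives have a fitted effect of over 45% in size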
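AMA1 (3D7) with his tag at 25 nM final met compounds first, then biotinylated RON2 peptide at 25 nM; detection used donor plus acceptor beads, 10 µg/mL apiece, read by AlphaScreen after 30 min at room temperature.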
Pf growth 48h – Primary qHTS for delayed death inhibitors of the malarial parasite plastid, 48 hour incubation; P. falciparum luciferase growth in erythrocytes, 48 h; AID 504832, 2011; hit rate 5.9% among 310,000; Potency, µM (series often up to 28.7 µM), for inactives: at the highest dose activity change, negative = inhibition, usual class: inhibitors; note: potency is the fitted concentration of half-maximal effect; % is set by controls: 0 for no effect and ±100 for the full control effect
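Luciferase-expressing P. falciparum in infected erythrocytes (2% hematocrit, 0.1% parasitemia final) in RPMI 1640/0.5% Albumax were exposed to compound for 48 hours at 37 C, 5% CO2; growth read as luminescence.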
Pf growth 96h – Primary qHTS for delayed death inhibitors of the malarial parasite plastid, 96 hour incubation; P. falciparum luciferase reporter growth, 96 h; Potency, µM (titrated, usually from 28.7 µM), for the others: at the highest dose activity change, negative = inhibition, most hits filed as inhibitors; hit rate 6.9% among 320,000; note: potency is the fitted concentration of half-maximal effect; % is set by controls: 0 for no effect and ±100 for the full control effect
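P. falciparum expressing integrated firefly luciferase grown in erythrocytes (2% hematocrit, 0.05% parasitemia final) with compounds for 96 hours at 37 C, 5% CO2. Growth inhibition read as loss of luminescence after adding luciferase detection reagent.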
Active calls of the source: *; ? = inconclusive; . = no result shown; [ ] = dose if it differs, or a comment. This is a sample that favours compounds with a hit; in the whole collection about 19% have one here. Unless noted, calls come from the whole dose curve; as a rule, active = well fitted curve in the direction sought with a large enough effect; inconclusive = small, poorly fitted or top-dose-only effect, or another doubt; inactive = no such curve, though single readings can be large; an effect the other way counts as inactive or inconclusive.

SMILES | SARS PLpro yeast | CHX counter | Shiga toxin inh | AMA1-RON2 inh | Pf growth 48h | Pf growth 96h
CC(C)(C)NC(=O)CSc1ncnc2c1cnn2-c1ccccc1 | 2.7% | 29.6* | 32.0 | -2.6% | ? | 0.0%
O=C(NNC(=O)c1cccs1)c1ccc(Br)cc1 | 0.5% | 17.9* | 39.8 | 0.0% | 53.0% | 12.8%
CCCC(C)NC(=O)COC(=O)c1cccc(NS(C)(=O)=O)c1 (configuration not stated) | 0.9% | 9.1 | 18.9 | -0.6% | 68.3% | 0.0%
COC(=O)C(CCSC)NC(=O)c1cc2c(n(-c3ccccc3)c1=O)CC(C)(C)CC2=O (configuration not stated) | 5.3% | -4.4 | 6.4 | 0.0% | -20.4% | 3.7µM*
Nc1c2c(nc3cccc(Cl)c13)N(c1ccccc1)CC2 | -0.5% | 2.1 | 3.2 | 5.6% | 17.4% | 7.38µM*
NNC(=O)Cn1c(-c2ccccn2)nc2ccccc21 | -0.6% | 10.8 | 7.7 | 52.9% | 11.1% | 24.5%
CCSc1nc(N)c2c3c(sc2n1)CN(C)CC3 | 1.9% | -2.1 | -2.4 | . | ? | ?
COc1cccc(NC(=O)N2CCCC2C(=O)NCc2ccccc2F)c1 (configuration not stated) | 1.3% | -0.6 | 22.8 | 1.5% | 14.9% | 10.4µM*
CCN1C(=O)[C@@H]2Cc3c([nH]c4ccccc34)C(c3ccc(OC)cc3)N2C1=S (some centres not stated) | -1.2% | 21.5* | 32.4* | -13.7% | 14.7µM* | ?
C=CCOc1cccc(C2C(C(=O)c3ccc(C)o3)=C(O)C(=O)N2c2nccs2)c1 (configuration not stated) | -3.5% | -2.5 | -17.4 | 1.7% | 45.4% | .
CCOC(=O)C1C(C)=C(Nc2ccc(OC)cc2)C(=O)N1c1ccc(OC)cc1 (configuration not stated) | -4.3% | -3.2 | -5.6 | 20.8% | 26.9% | 16.8%
CN(c1ccccc1)S(=O)(=O)c1cccc(NC(=O)C2CC(=O)N(Cc3ccccc3)C2)c1 (configuration not stated) | -5.2% | -3.2 | -4.3 | -4.0% | ? | ?
O=c1c2cc3c(=O)n(-c4ccccc4O)c(=O)c3cc2c(=O)n1-c1ccccc1O | -12.8% | 27.0* | 105.7* | 20.0% | 1.2% | -14.8%
O=C(Nc1ccc(C(=O)N2CCOCC2)cc1)c1cccs1 | -5.3% | 18.4 | 50.6 | -15.7% | -6.7% | -18.9%
O=c1[nH]c(CSc2nc(-c3ccc(F)cc3)cs2)nc2ccccc12 | -3.8% | -2.8 | -9.7 | 9.0% | -4.8% | -8.7%
Clc1ccc(CO/N=C2\CCCc3nonc32)cc1 | 5.5% | 27.0* | 21.8 | 18.8% | 5.7% | -10.0%
Cc1c(C(=O)OCC(=O)N(C)CC(=O)Nc2ccc(F)cc2)oc2ccccc12 | 3.0% | . | . | 3.4% | -20.8% | -19.1%
COc1ccc(-c2c(NC(=O)c3ccco3)n(-c3ccc(C)cc3)nc(C)c2=O)cc1 | -0.6% | -1.9 | -4.5 | 2.3% | 35.2% | 0.0%
Cn1c(SCC(=O)Nc2cccc(S(=O)(=O)NC3=NCCCCC3)c2)nnc1-c1ccncc1 | 2.3% | 0.9 | -15.8 | -0.6% | 0.8% | ?
Cc1cc(C(=O)CN2C(=O)NC3(CCCc4sccc43)C2=O)c(C)n1-c1ccc(Cl)cc1 (configuration not stated) | 0.0% | 0.6 | -3.7 | -12.6% | 9.28µM* | ?
O=C(CCn1cccc1)NCCc1ccc(Cl)cc1 | -8.8% | -3.7 | 31.5 | -10.6% | 6.4% | 10.4µM*
COc1ccccc1NC(=O)NCc1ccccc1F | -1.3% | 0.4 | 13.5 | -3.7% | 52.3% | 1.4%
CC1(C(=O)NS(=O)(=O)Cc2ccccc2)CCN1C(=O)C1(c2ccc(Cl)cc2)CCC1 (configuration not stated) | . | . | . | -1.1% | . | .
COc1ccc(Cn2nnnc2C(c2cccs2)N2CCN(c3ccccc3)CC2)cc1 (configuration not stated) | -3.7% | 5.6 | 52.7 | 1.0% | -22.1% | 5.7%[5.75 µM]
CCN(C(=O)N(CC)c1ccccc1)c1ccccc1 | 4.2% | . | . | -1.2% | 27.2% | 48.3%
COc1cc2nc(CN3CCN(S(=O)(=O)c4ccc(C)c(C)c4)CC3)[nH]c(=O)c2cc1OC | 0.8% | -1.6 | -13.2 | 2.8% | 9.28µM* | ?
O=C1c2ccccc2C(=O)c2c1cccc2N1CCOCC1 | 1.7% | 27.4* | 78.7* | ? | 14.9% | 103.5%
CC(C)(C)c1cc(NC(=O)c2cccs2)no1 | . | . | . | 3.4% | . | .
COc1ccc(Cl)cc1S(=O)(=O)N1CCC(C(=O)NCCc2ccccc2)CC1 | 2.1% | -3.1 | -2.8 | -1.4% | -8.4% | 1.1%
C/C(N)=C(/C#N)C(=O)COC(=O)c1ccccc1Cc1ccccc1 | -2.1% | 18.4* | 21.8 | -2.9% | -17.0% | 3.5%

From PubChem BioAssay
